Assay results as given in article PMC7862700, “An all-to-all approach to the identification of sequence-specific readers for epigenetic DNA modifications on cytosine”.

Tests used:
Experiment in all cases: DAPPL (digital affinity profiling via proximity ligation, sequencing); 10 mM Tris-HCl pH 7.5, 50 mM NaCl, 1 mM DTT, 4% glycerol, room temperature, 30 min; GST-TFs on glutathione beads, 16-mer random dsDNA library, 0.1% formaldehyde crosslink after washing; high values mean tight binding
[1] = target: T1, FEV (Homo sapiens, UniProt Q99581 1-238); details: protein: recombinant; tags: N-terminal GST; dsDNA, one strand shown
T1 sequence: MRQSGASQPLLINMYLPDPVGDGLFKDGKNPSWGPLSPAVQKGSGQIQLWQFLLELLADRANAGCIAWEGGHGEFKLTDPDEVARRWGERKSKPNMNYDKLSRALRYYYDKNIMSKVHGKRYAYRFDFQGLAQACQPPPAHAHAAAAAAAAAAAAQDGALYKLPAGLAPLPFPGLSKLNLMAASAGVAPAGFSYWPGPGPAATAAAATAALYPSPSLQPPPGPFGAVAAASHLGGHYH
Method in brief: (§1)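 Binding signal is defined as a hexamer's read frequency for one factor over its frequency for the tag-only sample. To obtain reads, GST-fused human transcription factors were expressed in yeast, captured on glutathione beads, barcoded with DNA and pooled with that sample. Pools met 200 nmole of a 16-mer random double-stranded DNA library in Tris/NaCl/DTT/glycerol buffer for 30 min at room temperature before washing, 0.1% formaldehyde crosslinking, proximity ligation (BsaI/T4 ligase, 1 h, 37 °C), PCR and Illumina NextSeq500 sequencing.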

[2] = target: ETV5 (Homo sapiens, UniProt P41161 1-510); details: protein: recombinant; tags: N-terminal GST; dsDNA, one strand shown
Method in brief: as §1

[3] = target: HSF1 (Homo sapiens, UniProt Q00613 1-529); details: protein: recombinant; tags: N-terminal GST; chain copies: 3; dsDNA, one strand shown
Method in brief: as §1

[4] = target: T2, SPIC (Homo sapiens, UniProt Q8N5J4 1-248); details: protein: recombinant; tags: N-terminal GST; dsDNA, one strand shown
T2 sequence: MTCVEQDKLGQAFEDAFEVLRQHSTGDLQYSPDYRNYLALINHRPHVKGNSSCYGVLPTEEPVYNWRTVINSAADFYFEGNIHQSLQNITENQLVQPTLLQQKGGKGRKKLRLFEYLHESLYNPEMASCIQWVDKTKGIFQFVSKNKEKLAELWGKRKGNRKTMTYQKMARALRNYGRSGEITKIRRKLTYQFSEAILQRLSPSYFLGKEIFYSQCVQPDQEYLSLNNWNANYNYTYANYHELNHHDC
Method in brief: as §1

[5] = target: ELF4 (Homo sapiens, UniProt Q99607 1-663); details: protein: recombinant; tags: N-terminal GST; dsDNA, one strand shown
Method in brief: as §1

[6] = target: T3, ELK4 (Homo sapiens, UniProt P28324-2 1-405); details: protein: recombinant; tags: N-terminal GST; dsDNA, one strand shown
T3 sequence: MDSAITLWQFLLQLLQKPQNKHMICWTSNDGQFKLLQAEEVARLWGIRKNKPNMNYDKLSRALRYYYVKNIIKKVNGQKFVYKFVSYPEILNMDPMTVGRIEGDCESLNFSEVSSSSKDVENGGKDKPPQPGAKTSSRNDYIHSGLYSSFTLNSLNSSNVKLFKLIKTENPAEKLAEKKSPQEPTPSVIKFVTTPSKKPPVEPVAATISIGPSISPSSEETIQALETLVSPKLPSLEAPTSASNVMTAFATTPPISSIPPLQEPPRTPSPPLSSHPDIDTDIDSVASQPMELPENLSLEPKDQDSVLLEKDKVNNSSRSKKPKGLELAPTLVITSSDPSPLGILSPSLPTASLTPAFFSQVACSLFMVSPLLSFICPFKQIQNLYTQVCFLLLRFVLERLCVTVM
Method in brief: as §1

[7] = target: T4, ETV2 (Homo sapiens, UniProt O00321 1-342); details: protein: recombinant; tags: N-terminal GST; dsDNA, one strand shown
T4 sequence: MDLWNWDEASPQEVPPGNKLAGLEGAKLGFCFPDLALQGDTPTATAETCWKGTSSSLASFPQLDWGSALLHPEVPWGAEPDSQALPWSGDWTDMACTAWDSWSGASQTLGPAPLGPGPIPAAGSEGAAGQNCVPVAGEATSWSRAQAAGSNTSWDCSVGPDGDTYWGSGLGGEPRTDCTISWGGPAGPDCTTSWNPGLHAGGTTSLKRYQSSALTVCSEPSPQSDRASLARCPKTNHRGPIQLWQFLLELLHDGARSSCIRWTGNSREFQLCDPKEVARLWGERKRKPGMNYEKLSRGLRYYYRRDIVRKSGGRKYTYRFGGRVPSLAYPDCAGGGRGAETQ
Method in brief: as §1

[8] = target: T5, ELF3 (Homo sapiens, UniProt P78545 1-371); details: protein: recombinant; tags: N-terminal GST; dsDNA, one strand shown
T5 sequence: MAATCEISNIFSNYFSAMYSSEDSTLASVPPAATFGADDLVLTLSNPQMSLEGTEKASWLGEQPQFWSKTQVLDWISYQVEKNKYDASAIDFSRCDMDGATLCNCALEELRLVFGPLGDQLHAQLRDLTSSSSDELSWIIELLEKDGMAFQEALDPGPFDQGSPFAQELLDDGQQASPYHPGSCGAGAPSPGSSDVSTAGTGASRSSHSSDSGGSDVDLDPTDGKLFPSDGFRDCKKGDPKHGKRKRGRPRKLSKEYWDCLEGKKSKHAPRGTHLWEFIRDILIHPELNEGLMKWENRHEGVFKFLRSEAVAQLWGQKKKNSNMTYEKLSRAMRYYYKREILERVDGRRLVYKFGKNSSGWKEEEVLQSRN
Method in brief: as §1

[9] = target: CRX (Homo sapiens, UniProt O43186 1-299); details: protein: recombinant; tags: N-terminal GST; dsDNA, one strand shown
Method in brief: as §1

[10] = target: ETV1 (Homo sapiens, UniProt P50549 1-477); details: protein: recombinant; tags: N-terminal GST; dsDNA, one strand shown
Method in brief: as §1

[11] = target: T6, ERF (Homo sapiens, UniProt P50548 1-548); details: protein: recombinant; tags: N-terminal GST; dsDNA, one strand shown
T6 sequence: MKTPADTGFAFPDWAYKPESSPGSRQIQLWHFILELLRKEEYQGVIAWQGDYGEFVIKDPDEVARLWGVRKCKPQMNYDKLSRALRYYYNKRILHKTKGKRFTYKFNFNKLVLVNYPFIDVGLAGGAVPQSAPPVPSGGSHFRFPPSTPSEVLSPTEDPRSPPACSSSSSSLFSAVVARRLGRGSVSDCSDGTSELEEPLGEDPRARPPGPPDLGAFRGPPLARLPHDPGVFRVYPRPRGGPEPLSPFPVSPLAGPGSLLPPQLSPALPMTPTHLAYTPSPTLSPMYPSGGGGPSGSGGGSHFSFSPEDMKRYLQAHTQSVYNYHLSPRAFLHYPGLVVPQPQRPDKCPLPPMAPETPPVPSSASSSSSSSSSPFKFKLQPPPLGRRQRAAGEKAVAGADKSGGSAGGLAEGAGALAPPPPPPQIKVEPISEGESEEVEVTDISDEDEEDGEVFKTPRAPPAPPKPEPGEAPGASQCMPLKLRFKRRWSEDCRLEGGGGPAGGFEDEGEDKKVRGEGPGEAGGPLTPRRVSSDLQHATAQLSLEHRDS
Method in brief: as §1

[12] = target: T7, ETV3L (Homo sapiens, UniProt Q6ZN32 1-361); details: protein: recombinant; tags: N-terminal GST; dsDNA, one strand shown
T7 sequence: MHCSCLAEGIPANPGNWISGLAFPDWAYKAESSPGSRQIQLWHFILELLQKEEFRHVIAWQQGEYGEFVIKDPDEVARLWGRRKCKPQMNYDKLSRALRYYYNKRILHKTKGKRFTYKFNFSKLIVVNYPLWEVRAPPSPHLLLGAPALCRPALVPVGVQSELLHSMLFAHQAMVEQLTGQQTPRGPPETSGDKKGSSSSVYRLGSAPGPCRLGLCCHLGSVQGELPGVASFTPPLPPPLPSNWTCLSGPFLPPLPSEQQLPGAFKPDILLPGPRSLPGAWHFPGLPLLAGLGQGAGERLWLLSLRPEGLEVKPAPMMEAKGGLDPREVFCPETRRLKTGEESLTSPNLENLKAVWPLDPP
Method in brief: as §1

[13] = target: T8, ETS2 (Homo sapiens, UniProt P15036 1-469); details: protein: recombinant; tags: N-terminal GST; dsDNA, one strand shown
T8 sequence: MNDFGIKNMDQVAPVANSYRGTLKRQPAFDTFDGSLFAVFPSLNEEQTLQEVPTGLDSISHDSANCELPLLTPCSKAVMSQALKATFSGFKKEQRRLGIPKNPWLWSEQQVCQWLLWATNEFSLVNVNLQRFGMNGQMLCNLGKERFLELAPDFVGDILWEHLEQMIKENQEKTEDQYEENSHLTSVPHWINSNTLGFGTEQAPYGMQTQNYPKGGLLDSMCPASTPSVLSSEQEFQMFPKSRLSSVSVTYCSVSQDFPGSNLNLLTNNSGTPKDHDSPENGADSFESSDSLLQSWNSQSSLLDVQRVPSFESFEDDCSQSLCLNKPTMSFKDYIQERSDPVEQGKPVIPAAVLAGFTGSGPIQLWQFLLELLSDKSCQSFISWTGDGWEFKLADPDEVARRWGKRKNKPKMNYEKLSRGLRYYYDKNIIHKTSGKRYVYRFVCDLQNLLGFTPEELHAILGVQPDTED
Method in brief: as §1

[14] = target: T9, SPDEF (Homo sapiens, UniProt O95238 1-335); details: protein: recombinant; tags: N-terminal GST; dsDNA, one strand shown
T9 sequence: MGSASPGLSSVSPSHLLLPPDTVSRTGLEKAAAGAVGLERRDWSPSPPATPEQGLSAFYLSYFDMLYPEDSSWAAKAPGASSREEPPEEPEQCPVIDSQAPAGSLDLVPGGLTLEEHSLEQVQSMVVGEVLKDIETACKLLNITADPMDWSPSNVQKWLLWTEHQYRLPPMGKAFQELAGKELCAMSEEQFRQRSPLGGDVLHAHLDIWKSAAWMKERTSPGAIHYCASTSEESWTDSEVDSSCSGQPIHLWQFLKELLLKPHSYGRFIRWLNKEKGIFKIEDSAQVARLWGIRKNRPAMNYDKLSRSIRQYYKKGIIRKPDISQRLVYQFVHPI
Method in brief: as §1

[15] = target: T10, ETV7 (Homo sapiens, UniProt Q9Y603 1-341); details: protein: recombinant; tags: N-terminal GST; dsDNA, one strand shown
T10 sequence: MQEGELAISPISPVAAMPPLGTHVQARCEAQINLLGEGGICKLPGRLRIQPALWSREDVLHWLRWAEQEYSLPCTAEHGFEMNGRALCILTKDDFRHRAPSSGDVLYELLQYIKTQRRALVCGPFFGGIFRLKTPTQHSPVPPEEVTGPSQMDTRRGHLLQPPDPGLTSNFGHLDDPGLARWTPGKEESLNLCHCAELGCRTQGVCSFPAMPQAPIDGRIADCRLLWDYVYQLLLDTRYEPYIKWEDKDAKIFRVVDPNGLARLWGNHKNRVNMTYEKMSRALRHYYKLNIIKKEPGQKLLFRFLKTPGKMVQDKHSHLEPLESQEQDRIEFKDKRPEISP
Method in brief: as §1

[16] = target: T11, ELF5 (Homo sapiens, UniProt Q9UKW6-2 1-255); details: protein: recombinant; tags: N-terminal GST; dsDNA, one strand shown
T11 sequence: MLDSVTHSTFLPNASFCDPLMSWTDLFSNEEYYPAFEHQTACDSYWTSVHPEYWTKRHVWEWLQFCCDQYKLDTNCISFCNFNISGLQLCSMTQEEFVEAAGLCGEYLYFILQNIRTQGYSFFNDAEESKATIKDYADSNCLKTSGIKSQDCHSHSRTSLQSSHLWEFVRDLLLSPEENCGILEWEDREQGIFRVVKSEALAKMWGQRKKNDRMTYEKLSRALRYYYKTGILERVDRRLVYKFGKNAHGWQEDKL
Method in brief: as §1

[17] = target: T12, ETV3 (Homo sapiens, UniProt P41162-2 1-143); details: protein: recombinant; tags: N-terminal GST; dsDNA, one strand shown
T12 sequence: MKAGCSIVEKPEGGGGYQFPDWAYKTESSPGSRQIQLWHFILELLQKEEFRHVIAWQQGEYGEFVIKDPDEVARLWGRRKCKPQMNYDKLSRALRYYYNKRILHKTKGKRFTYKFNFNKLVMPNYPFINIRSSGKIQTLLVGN
Method in brief: as §1

[18] = target: ETV6 (Homo sapiens, UniProt P41212 1-452); details: protein: recombinant; tags: N-terminal GST; dsDNA, one strand shown
Method in brief: as §1

Chain of HSF1 (Q00613 whole entry): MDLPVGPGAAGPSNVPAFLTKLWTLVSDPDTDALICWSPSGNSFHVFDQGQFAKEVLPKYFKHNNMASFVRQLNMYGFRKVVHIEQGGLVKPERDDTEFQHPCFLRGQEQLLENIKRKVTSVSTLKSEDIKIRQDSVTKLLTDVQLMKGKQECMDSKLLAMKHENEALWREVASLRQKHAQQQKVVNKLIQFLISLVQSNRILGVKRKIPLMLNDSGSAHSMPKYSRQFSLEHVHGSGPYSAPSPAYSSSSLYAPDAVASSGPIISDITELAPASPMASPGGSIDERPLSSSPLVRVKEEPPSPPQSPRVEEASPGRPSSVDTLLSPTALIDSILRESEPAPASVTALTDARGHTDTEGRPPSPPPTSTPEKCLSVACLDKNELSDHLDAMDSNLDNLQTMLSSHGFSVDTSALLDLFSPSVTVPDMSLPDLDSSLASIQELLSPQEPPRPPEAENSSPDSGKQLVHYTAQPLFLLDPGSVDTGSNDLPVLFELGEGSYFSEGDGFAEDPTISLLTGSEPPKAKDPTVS
Chain of ELF4 (Q99607 whole entry): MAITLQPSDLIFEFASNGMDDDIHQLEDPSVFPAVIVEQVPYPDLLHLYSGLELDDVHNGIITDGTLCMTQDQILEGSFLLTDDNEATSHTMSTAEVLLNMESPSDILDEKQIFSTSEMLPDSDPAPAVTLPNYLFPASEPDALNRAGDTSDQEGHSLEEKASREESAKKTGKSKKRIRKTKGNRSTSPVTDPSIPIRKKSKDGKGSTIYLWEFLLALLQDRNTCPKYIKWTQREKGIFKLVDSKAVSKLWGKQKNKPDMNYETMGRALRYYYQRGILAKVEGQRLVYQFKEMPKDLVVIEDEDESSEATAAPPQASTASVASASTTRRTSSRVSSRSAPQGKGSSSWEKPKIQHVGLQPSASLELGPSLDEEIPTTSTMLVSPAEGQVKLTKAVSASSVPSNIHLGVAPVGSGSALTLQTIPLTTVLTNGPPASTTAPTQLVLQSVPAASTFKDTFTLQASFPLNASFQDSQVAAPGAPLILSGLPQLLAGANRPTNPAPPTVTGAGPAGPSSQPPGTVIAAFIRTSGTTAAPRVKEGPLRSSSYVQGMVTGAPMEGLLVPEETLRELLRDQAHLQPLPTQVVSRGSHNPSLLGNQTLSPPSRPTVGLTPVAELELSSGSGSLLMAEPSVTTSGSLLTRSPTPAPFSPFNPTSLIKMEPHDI
Chain of ETV1 (P50549 whole entry): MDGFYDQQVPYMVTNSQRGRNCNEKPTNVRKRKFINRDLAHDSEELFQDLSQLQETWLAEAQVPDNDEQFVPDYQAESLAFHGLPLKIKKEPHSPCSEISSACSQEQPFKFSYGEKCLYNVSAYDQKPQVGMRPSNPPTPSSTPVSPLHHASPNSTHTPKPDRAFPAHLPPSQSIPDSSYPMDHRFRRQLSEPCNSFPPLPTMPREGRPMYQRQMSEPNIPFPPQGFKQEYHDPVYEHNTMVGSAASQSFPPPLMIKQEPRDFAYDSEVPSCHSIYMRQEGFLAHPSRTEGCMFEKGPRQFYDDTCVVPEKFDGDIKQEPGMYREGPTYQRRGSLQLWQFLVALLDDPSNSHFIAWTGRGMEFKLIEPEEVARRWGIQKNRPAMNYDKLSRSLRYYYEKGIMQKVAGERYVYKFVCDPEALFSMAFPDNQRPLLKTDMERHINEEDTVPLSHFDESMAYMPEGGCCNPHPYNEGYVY
Chain of ETV5 (P41161 whole entry): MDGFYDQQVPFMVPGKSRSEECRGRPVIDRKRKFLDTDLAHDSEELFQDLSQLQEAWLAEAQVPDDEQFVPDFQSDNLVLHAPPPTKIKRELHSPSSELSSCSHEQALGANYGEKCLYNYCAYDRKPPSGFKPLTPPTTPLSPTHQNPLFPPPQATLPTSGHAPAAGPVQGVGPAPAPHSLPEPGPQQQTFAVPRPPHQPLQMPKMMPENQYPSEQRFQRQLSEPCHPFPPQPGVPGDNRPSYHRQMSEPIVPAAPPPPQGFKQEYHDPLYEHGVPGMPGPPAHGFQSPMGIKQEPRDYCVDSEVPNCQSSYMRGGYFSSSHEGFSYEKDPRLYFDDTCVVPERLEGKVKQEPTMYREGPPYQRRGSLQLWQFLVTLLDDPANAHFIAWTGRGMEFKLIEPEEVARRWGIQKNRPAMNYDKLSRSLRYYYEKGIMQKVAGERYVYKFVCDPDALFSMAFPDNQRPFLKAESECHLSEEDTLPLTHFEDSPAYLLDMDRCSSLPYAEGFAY
Chain of CRX (O43186 whole entry): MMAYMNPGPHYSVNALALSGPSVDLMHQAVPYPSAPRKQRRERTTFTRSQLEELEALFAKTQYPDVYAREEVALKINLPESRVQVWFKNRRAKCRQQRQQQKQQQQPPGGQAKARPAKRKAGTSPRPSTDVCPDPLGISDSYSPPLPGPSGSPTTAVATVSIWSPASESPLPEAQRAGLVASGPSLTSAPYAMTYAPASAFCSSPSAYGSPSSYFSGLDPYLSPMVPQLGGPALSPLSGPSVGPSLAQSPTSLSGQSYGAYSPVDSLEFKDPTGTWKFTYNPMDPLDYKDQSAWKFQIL
Chain of ETV6 (P41212 whole entry): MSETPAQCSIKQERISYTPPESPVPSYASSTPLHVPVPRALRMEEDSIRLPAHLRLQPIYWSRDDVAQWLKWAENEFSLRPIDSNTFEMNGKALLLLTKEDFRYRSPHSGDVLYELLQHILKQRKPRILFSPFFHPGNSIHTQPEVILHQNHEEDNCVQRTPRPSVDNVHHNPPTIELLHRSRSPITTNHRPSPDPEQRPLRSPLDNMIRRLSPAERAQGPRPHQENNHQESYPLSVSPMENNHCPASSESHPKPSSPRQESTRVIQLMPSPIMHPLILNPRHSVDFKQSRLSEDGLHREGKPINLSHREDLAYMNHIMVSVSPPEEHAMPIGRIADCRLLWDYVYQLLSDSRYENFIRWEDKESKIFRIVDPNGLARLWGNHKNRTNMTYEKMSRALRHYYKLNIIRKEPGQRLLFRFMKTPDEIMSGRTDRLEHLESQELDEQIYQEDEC

With TCAAAC the binding signal [1] was 1.21 fold enrichment (6-mer frequency, TF over GST control), the binding signal [2] was 1.17 fold enrichment (6-mer frequency, TF over GST control) and the binding signal [3] was 1.03 fold enrichment (6-mer frequency, TF over GST control). For the same sequence, the binding signal [4] was 1.19 fold enrichment (6-mer frequency, TF over GST control), the binding signal [5] was 1.21 fold enrichment (6-mer frequency, TF over GST control) and the binding signal [6] was 1.28 fold enrichment (6-mer frequency, TF over GST control). For the same sequence, the binding signal [7] was 1.3 fold enrichment (6-mer frequency, TF over GST control), the binding signal [8] was 1.24 fold enrichment (6-mer frequency, TF over GST control) and the binding signal [9] was 1.14 fold enrichment (6-mer frequency, TF over GST control). For the same sequence, the binding signal [10] was 1.29 fold enrichment (6-mer frequency, TF over GST control), the binding signal [11] was 1.18 fold enrichment (6-mer frequency, TF over GST control) and the binding signal [12] was 1.09 fold enrichment (6-mer frequency, TF over GST control). For the same sequence, the binding signal [13] was 1.19 fold enrichment (6-mer frequency, TF over GST control), the binding signal [14] was 1.15 fold enrichment (6-mer frequency, TF over GST control) and the binding signal [15] was 1.11 fold enrichment (6-mer frequency, TF over GST control). For the same sequence, the binding signal [16] was 1.12 fold enrichment (6-mer frequency, TF over GST control), the binding signal [17] was 1.21 fold enrichment (6-mer frequency, TF over GST control) and the binding signal [18] was 1.19 fold enrichment (6-mer frequency, TF over GST control).
